Among the data in the supplement of paper PMC10849652 are log2 fold change values, retold here.

Holding throughout (assay): log2 fold change, soluble protein after heating vs DMSO (PISA); higher = thermal stabilisation; K562 cells, 10 uM, 30 min; active = over 0.2 and 3.5 SD of the protein, either way, in both replicates (recomputed)
Compound in test [1]: NC(=O)Nc1cc(-c2cccc(F)c2)sc1C(=O)N[C@H]1CCCNC1
The essentials:
(§1)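 Soluble protein was defined as the supernatant after 21,000xg for 90 min. It came from K562 cells at 2×10^6 cells/mL given 10 μM compound for 30 min, heated in aliquots for 3 min across 48°C-58°C, pooled, and extracted in PBS with 0.5% NP-40 at 4°C, and was quantified by TMTpro 16plex LC-MS/MS with equalised channel sums. Thermal stability against control samples, from duplicates, is reported as log2 fold change.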

Compound in test [2]: NC(=O)c1cnc(N[C@@H]2CCCC[C@@H]2N)nc1Nc1cccc(-n2nccn2)c1
In short, it runs like this:
as §1

Compound in test [3]: NC1(c2ccc(-c3nc4ccn5c(=O)[nH]nc5c4cc3-c3ccccc3)cc2)CCC1
In short, it runs like this:
as §1

Compound in test [4]: NCC(=O)Nc1ccc(-n2nc(C(F)(F)F)cc2-c2ccc3c(ccc4ccccc43)c2)cc1
In short, it runs like this: as §1

Compound in another test: Nc1ccccc1NC(=O)c1ccc(CNC(=O)OCc2cccnc2)cc1 [entinostat]
The essentials:
as §1

Compound in another test: O=C(CCCCCCC(=O)Nc1ccccc1)NO [vorinostat]
The essentials: as §1

Compound in the next test: O=C(CCCCCCNC(=O)c1cnc(N(c2ccccc2)c2ccccc2Cl)nc1)NO [citarinostat]
The essentials:
as §1

Compound in another test: O=C(O)c1ccc2c(c1)nc(Nc1cccc(Cl)c1)c1ccncc12 [silmitasertib]
The essentials: as §1

Compound in test [5]: O=C1NC(=O)C(c2cnc3ccccn23)=C1c1cn2c3c(cc(F)cc13)CN(C(=O)N1CCCCC1)CC2
The essentials: as §1

Compound in test [6]: c1cc(OCCN2CCCCC2)cc(-c2n[nH]c3ccc(-c4nnc[nH]4)cc23)c1
The essentials:
as §1

The full data set covers some 7,900 targets. This sample favours those with a hit. About 0.6% of all pairs of compound and target were hits. Unmarked numbers belong to inactive results.

Sequence of UniProt Q9BXP2 (Q9BXP2 whole entry, looked up): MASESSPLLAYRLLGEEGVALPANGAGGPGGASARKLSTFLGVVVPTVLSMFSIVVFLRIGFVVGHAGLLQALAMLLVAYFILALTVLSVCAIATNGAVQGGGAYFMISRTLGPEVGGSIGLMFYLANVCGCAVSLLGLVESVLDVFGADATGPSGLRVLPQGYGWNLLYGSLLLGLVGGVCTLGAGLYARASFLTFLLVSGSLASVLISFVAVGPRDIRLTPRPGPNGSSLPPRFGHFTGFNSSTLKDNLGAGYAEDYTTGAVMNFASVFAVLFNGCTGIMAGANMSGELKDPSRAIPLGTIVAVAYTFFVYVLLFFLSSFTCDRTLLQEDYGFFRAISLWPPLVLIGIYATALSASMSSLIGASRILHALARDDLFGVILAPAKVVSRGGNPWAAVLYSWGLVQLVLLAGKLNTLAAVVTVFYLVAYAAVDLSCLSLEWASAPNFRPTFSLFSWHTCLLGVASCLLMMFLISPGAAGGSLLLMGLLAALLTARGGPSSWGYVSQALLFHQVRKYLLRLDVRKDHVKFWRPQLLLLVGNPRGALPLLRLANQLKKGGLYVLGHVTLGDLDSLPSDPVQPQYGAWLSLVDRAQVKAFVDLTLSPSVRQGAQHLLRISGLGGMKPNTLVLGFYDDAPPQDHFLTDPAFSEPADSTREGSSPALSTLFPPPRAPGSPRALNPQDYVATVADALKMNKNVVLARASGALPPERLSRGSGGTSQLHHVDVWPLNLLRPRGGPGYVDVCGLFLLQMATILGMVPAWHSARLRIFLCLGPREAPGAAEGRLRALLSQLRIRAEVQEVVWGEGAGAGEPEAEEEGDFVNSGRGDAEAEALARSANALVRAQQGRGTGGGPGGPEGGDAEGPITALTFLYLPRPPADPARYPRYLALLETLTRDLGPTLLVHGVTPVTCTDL
Sequence of UniProt Q5VTB9 (Q5VTB9 whole entry, looked up): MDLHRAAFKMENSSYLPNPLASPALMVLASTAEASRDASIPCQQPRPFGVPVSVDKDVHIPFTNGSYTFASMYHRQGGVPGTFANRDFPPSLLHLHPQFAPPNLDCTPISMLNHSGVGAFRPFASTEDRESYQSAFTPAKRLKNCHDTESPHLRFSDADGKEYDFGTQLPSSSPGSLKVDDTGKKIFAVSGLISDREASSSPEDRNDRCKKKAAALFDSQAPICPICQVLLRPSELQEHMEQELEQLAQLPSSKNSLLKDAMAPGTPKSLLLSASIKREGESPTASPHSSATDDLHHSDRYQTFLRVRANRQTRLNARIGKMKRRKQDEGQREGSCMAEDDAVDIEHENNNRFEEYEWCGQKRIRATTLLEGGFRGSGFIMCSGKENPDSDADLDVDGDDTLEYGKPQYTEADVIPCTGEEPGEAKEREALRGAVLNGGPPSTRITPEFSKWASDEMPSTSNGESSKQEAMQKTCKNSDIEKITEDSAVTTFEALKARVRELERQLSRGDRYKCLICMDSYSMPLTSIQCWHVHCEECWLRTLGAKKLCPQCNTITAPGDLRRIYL
Sequence of UniProt Q8IXJ6 (Q8IXJ6 whole entry, looked up): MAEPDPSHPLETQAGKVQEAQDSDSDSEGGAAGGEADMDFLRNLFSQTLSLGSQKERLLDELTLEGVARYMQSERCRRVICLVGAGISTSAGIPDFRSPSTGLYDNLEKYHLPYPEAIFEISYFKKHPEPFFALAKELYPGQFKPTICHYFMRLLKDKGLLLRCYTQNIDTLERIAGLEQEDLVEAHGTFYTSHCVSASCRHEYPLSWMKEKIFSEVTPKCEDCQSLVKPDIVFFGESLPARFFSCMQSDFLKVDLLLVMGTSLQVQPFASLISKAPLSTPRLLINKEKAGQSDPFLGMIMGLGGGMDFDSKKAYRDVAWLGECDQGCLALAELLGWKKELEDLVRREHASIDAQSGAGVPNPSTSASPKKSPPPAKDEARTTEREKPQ
Sequence of UniProt Q96IZ7 (Q96IZ7 whole entry, looked up): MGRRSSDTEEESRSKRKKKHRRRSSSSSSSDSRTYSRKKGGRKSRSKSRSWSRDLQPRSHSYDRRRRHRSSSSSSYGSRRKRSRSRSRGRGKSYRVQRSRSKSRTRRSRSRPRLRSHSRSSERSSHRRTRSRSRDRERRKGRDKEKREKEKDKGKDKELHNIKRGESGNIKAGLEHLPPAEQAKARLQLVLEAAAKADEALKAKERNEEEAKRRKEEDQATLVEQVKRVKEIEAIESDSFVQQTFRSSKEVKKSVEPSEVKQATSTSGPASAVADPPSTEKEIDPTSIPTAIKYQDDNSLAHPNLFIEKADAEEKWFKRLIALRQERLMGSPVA
Sequence of UniProt Q9NSI8 (Q9NSI8 whole entry, looked up): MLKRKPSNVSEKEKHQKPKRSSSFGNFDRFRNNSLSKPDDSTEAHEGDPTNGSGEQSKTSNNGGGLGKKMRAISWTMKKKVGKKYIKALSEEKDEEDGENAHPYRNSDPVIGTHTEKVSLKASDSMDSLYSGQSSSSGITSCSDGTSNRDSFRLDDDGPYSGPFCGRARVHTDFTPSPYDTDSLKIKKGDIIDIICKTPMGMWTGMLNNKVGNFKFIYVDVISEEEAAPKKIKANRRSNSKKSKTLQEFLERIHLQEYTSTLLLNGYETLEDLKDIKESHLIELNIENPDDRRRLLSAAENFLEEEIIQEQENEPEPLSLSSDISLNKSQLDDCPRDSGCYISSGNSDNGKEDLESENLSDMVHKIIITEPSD
Sequence of UniProt Q15436 (Q15436 whole entry, looked up): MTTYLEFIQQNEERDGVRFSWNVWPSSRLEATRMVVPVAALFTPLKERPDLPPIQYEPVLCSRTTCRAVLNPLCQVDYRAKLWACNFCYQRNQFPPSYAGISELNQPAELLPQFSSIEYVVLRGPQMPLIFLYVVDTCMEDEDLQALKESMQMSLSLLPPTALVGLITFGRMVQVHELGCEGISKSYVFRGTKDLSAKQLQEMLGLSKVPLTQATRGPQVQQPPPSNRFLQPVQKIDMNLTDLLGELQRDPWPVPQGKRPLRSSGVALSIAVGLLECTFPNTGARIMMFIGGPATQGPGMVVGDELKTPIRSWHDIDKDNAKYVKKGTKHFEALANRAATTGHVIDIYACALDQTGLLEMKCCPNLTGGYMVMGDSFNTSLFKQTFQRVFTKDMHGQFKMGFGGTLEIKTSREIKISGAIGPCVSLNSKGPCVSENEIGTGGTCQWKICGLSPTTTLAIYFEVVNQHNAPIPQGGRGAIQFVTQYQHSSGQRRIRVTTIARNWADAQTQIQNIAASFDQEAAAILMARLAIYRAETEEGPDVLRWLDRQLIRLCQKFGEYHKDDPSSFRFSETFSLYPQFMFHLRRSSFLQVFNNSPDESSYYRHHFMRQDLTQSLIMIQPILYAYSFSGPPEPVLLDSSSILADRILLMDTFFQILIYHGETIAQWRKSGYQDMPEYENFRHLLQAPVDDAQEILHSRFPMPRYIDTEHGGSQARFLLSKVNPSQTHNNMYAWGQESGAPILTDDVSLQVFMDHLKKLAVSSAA
Sequence of UniProt Q9H082 (Q9H082 whole entry, looked up): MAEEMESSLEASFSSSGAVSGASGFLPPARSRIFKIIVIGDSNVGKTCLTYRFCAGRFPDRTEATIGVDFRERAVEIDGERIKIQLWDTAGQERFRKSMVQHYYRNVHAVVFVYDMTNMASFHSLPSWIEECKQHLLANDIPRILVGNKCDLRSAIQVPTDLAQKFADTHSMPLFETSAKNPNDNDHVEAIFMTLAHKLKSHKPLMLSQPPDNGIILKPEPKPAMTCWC
Sequence of UniProt Q8WWV3 (Q8WWV3 whole entry, looked up): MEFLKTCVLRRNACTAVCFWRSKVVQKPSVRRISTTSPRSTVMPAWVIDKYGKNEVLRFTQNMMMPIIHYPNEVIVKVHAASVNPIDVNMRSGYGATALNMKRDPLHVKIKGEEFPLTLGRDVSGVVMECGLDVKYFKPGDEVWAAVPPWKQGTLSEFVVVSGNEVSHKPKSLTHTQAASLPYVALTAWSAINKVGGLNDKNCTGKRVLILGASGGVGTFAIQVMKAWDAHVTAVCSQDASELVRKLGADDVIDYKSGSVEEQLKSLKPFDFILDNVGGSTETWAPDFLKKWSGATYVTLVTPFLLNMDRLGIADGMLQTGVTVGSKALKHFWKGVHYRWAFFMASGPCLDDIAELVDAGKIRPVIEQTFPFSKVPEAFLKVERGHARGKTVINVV
Sequence of UniProt Q15287 (Q15287 whole entry, looked up): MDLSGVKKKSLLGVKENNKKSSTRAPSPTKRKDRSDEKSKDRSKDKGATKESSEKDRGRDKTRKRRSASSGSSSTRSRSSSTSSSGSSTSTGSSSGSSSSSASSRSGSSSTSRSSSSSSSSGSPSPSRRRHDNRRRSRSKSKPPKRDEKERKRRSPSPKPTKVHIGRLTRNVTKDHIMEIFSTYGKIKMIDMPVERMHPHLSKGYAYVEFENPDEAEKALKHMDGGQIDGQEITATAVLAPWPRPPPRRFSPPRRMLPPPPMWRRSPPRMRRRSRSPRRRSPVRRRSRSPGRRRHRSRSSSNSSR
Sequence of UniProt Q8WXD2 (Q8WXD2 whole entry, looked up): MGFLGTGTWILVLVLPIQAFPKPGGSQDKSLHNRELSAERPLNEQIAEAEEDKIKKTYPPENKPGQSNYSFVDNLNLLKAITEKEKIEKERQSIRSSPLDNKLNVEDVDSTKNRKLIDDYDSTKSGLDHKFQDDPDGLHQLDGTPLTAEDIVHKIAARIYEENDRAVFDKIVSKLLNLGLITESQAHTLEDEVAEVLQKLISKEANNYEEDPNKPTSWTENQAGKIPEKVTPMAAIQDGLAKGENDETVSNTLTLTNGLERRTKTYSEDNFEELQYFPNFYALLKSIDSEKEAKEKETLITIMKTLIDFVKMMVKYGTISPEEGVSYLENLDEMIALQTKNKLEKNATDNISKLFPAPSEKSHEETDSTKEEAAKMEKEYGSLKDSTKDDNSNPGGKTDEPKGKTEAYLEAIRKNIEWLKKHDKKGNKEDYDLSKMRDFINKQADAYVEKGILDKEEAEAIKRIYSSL
Sequence of UniProt O43665 (O43665 whole entry, looked up): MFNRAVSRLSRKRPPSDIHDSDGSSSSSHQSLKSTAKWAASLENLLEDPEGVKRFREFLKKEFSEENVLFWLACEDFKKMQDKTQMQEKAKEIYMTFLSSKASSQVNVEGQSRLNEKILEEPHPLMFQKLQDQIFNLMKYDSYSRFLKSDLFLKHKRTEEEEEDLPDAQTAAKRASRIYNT

Consider RNF220 (UniProt Q5VTB9), for which the log2 fold change in test [1] was 0.01; in test [2], -0.019; in [3], -0.002; in [4] it was -0.06; in the test with entinostat it was -0.037; with vorinostat it was 0.052. Moreover, the log2 fold change with citarinostat was 0.043; with silmitasertib it was 0.025; in test [5], -0.075; in test [6], -0.038.
Take SEC23A (UniProt Q15436): the log2 fold change is -0.004 in test [1]; 0.064 in [2]; -0.066 in test [3]; -0.015 in [4]; -0.035 in the test with entinostat; -0.02 in the test with vorinostat. Further, the log2 fold change in the test with citarinostat is -0.044; with silmitasertib it was 0.011; in [5], 0.024; in [6] it was -0.097.
SHROOM2 (UniProt Q13796): the log2 fold change is 0.024 in test [1]; -0.09 in test [2]; 0.275 in test [3]; 0.006 in test [4]; -0.037 with entinostat; 0.068 with vorinostat. Besides, the log2 fold change is 0.057 in the test with citarinostat, -0.141 with silmitasertib, -0.088 in test [5] and 0.057 in [6].
Turning to RAB33B (UniProt Q9H082), the log2 fold change in test [1] is -0.032; in test [2], 0.014; in test [3], 0.037; in test [4], -0.019; in the test with entinostat it was -0.035; in the test with vorinostat it was -0.021. Moreover, the log2 fold change is -0.016 in the test with citarinostat, -0.014 with silmitasertib, -0.048 in [5] and -0.032 in test [6].
In the case of RTN4IP1 (UniProt Q8WWV3), the log2 fold change was -0.057 in [1]; -0.218 in [2]; -0.085 in test [3]; -0.024 in test [4]; 0.009 in the test with entinostat; 0.111 with vorinostat. The log2 fold change in the test with citarinostat is 0.316; in the test with silmitasertib, 0.069; in test [5], 0.079; in test [6], -0.198.
Take RSRC1 (UniProt Q96IZ7): the log2 fold change was -0.019 in test [1]; 0.162 in test [2]; -0.005 in test [3]; -0.013 in test [4]; -0.04 with entinostat; 0.022 with vorinostat. The log2 fold change with citarinostat was 0.049; in the test with silmitasertib it was -0.275 (active); in [5] it was -0.029; in test [6], -0.123.
Consider SAMSN1 isoform 3 (UniProt Q9NSI8), for which the log2 fold change in test [1] is -0.06; in test [2], -0.067; in test [3], -0.067; in test [4], -0.028; in the test with entinostat it was 0.099; with vorinostat, 0.009. Moreover, the log2 fold change was 0.06 with citarinostat, 0.063 with silmitasertib, -0.073 in test [5] and -0.025 in test [6].
Regarding SIRT2 (UniProt Q8IXJ6), the log2 fold change is -0.048 in test [1]; 0.023 in test [2]; -0.07 in test [3]; -0.066 in test [4]; -0.02 with entinostat; -0.039 with vorinostat. The log2 fold change with citarinostat is -0.022; in the test with silmitasertib, -0.035; in test [5], -0.035; in test [6] it was 0.033.
Take RGS10 (UniProt O43665): the log2 fold change is 0.077 in test [1]; 0.068 in test [2]; -0.037 in [3]; 0.11 in test [4]; 0.038 in the test with entinostat; 0.054 in the test with vorinostat. Further, the log2 fold change with citarinostat was 0.087; with silmitasertib, 0.01; in test [5], -0.057; in test [6] it was 0.033.
RNPS1 (UniProt Q15287): the log2 fold change in test [1] is -0.019; in test [2], -0.39; in [3] it was 0.097; in test [4], 0.031; in the test with entinostat it was -0.06; with vorinostat it was 0.024. In addition, the log2 fold change with citarinostat is 0.038; with silmitasertib it was -0.111; in test [5], -0.018; in [6] it was -0.146.
As to SLC12A9 (UniProt Q9BXP2), the log2 fold change is 0.05 in [1]; -0.142 in test [2]; -0.313 (active) in [3]; -0.03 in [4]; 0.021 with entinostat; 0.027 in the test with vorinostat. For the same target, the log2 fold change in the test with citarinostat was 0.035; with silmitasertib, 0.017; in [5] it was -0.081; in test [6], -0.062.
In the case of SCCPDH (UniProt Q8NBX0), the log2 fold change was -0.113 in [1]; -0.056 in [2]; 0.045 in test [3]; -0.024 in test [4]; -0.071 with entinostat; 0.062 with vorinostat. In addition, the log2 fold change with citarinostat is 0.199; with silmitasertib, -0.004; in [5] it was 0.123; in test [6], 0.33.
Consider SCG3 (UniProt Q8WXD2), for which the log2 fold change in [1] is 0.028; in [2], -0.051; in test [3], 0.114; in test [4] it was 0.061; with entinostat, 0.009; with vorinostat it was 0.025. Moreover, the log2 fold change with citarinostat was -0.015; in the test with silmitasertib, -0.029; in test [5], 0.018; in [6] it was -0.098.
Take RPS21 (UniProt P63220): the log2 fold change is 0.022 in test [1]; 0.018 in test [2]; 0.114 in [3]; -0.012 in [4]; -0.061 in the test with entinostat; -0.059 with vorinostat. Also, the log2 fold change with citarinostat is 0.002; with silmitasertib, 0.008; in test [5] it was 0.045; in [6], -0.015.
For RBM8A (UniProt Q9Y5S9), the log2 fold change in test [1] was -0.044; in test [2], 0.075; in test [3] it was -0.045; in test [4] it was -0.068; with entinostat, 0.037; with vorinostat, -0.025. Moreover, the log2 fold change in the test with citarinostat was 0.03; with silmitasertib, 0.011; in test [5], -0.019; in test [6] it was -0.076.
